For assay [1], the target named is RAC-alpha serine/threonine-protein kinase (Homo sapiens) (UniProt P31749). Particulars: at 0.1 µM.
The target is the same in assay [2]. Particulars: at 1 µM.
Assay [3] addresses RAC-beta serine/threonine-protein kinase (Homo sapiens) (UniProt P31751). Conditions: at 0.1 µM.
The target is the same in assay [4]. Particulars: at 1 µM.
Assay [5] concerns the target RAC-gamma serine/threonine-protein kinase (Homo sapiens) (UniProt Q9Y243). Conditions: at 0.1 µM.
Assay [6] shares this target. Particulars: at 1 µM.
For assay [7], the target named is G protein-coupled receptor kinase 6 (Homo sapiens) (UniProt P43250). Particulars: at 0.1 µM.
The target is the same in assay [8]. Particulars: at 1 µM.
Assay [9] has as its target T1, Rhodopsin kinase GRK7 (Homo sapiens) (UniProt Q8WTQ7).
T1 sequence (whole entry): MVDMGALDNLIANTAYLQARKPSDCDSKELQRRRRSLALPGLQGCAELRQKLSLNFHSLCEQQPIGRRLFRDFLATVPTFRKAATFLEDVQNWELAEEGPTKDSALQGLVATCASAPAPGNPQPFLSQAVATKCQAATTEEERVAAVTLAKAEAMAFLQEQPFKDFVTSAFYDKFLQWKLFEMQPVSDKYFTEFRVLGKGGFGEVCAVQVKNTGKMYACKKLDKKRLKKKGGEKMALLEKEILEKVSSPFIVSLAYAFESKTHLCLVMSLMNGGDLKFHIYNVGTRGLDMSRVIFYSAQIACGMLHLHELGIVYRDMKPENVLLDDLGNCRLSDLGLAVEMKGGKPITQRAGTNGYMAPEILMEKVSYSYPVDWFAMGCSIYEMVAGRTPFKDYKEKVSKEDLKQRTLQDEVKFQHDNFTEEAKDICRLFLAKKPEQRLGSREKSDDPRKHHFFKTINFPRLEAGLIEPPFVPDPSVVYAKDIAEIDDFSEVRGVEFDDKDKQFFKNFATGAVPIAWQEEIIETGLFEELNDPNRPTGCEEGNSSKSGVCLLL
Particulars: at 0.1 µM.

For assay [10], the target named is T1, Rhodopsin kinase GRK7 (Homo sapiens). Particulars: at 1 µM.
Assay [11] addresses Serine/threonine-protein kinase MRCK alpha (Homo sapiens) (UniProt Q5VT25). Particulars: at 0.1 µM.
For assay [12] the target is unchanged. Particulars: at 1 µM.
In assay [13] the target is Serine/threonine-protein kinase MRCK beta (Homo sapiens) (UniProt Q9Y5S2). Conditions: at 0.1 µM.
Assay [14] has the same target. Conditions: at 1 µM.
In assay [15] the target is Ribosomal protein S6 kinase alpha-5 (Homo sapiens) (UniProt O75582). Particulars: at 0.1 µM.
Sequence of Ribosomal protein S6 kinase alpha-5 (Homo sapiens) (O75582 whole entry, looked up): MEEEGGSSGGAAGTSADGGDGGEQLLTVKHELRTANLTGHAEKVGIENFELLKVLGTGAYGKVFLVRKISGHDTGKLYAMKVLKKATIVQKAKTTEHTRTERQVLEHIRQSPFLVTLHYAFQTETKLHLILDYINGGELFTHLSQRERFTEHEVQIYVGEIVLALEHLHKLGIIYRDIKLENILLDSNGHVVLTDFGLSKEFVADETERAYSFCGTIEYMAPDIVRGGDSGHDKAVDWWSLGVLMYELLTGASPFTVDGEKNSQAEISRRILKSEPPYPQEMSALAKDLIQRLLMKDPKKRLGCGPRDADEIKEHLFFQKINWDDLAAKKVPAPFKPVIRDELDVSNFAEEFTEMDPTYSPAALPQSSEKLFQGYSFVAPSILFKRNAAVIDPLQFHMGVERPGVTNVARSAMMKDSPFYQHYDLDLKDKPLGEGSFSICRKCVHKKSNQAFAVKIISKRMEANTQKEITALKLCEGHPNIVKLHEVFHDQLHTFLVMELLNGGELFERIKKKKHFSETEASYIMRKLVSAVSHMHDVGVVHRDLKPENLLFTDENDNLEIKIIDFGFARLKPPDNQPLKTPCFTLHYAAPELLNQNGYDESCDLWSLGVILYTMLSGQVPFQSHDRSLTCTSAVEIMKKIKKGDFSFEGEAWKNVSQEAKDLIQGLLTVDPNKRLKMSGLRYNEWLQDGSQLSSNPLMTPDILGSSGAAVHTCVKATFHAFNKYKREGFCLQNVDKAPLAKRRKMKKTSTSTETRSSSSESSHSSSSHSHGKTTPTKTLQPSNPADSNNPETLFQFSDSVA
Assay [16] has the same target. Conditions: at 1 µM.
The target of assay [17] is Ribosomal protein S6 kinase alpha-4 (Homo sapiens) (UniProt O75676). Particulars: at 0.1 µM.
Sequence of Ribosomal protein S6 kinase alpha-4 (Homo sapiens) (O75676 whole entry, looked up): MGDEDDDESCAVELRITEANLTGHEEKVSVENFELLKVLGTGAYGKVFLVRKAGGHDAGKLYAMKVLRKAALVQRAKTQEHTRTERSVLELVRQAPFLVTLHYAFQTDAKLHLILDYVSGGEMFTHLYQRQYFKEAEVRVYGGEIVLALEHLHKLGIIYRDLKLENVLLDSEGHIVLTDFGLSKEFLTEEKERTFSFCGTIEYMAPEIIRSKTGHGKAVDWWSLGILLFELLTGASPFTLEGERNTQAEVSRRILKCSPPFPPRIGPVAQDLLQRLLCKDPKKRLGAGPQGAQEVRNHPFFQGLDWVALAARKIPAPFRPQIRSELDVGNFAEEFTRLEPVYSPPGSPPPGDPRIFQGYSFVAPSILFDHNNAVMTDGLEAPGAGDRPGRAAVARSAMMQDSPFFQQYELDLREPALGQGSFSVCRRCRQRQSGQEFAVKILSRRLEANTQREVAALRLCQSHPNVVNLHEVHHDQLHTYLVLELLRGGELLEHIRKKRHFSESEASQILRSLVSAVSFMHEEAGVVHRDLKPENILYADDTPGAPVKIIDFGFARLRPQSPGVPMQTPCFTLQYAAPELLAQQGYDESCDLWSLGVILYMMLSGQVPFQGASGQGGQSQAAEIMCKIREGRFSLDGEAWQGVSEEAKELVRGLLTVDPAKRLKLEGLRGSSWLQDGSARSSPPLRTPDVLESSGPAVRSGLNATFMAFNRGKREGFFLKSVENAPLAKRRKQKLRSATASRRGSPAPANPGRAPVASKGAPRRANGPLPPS
For assay [18] the target is unchanged. Particulars: at 1 µM.
Assay [19] deals with Ribosomal protein S6 kinase beta-1 (Homo sapiens) (UniProt P23443). Conditions: at 0.1 µM.
Assay [20] has the same target. Conditions: at 1 µM.

Sequence of RAC-alpha serine/threonine-protein kinase (Homo sapiens) (P31749 whole entry): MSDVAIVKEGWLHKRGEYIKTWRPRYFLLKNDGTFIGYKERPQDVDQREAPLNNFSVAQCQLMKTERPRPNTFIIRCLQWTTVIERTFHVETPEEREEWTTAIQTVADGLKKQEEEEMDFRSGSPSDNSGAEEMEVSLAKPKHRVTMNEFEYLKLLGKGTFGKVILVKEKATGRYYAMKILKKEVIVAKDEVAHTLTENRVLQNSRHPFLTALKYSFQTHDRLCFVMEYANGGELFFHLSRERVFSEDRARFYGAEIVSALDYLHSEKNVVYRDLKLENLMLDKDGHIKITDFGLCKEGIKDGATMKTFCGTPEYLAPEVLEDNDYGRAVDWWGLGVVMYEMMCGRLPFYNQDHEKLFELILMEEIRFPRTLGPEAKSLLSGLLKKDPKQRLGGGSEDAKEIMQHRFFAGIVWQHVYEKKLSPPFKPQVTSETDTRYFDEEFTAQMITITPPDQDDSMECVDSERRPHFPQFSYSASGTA
Sequence of RAC-gamma serine/threonine-protein kinase (Homo sapiens) (Q9Y243 whole entry): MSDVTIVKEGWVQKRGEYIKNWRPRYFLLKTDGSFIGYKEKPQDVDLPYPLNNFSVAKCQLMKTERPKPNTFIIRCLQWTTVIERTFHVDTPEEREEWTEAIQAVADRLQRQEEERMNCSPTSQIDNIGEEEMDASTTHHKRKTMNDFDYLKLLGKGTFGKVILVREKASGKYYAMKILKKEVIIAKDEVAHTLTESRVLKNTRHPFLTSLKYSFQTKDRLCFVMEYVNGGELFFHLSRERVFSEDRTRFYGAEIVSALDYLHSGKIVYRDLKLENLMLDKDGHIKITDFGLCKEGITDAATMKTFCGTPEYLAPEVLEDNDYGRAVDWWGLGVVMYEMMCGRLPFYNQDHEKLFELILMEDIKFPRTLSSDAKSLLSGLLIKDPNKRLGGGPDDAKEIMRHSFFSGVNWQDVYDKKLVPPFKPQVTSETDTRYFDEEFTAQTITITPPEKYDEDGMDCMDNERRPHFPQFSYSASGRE
Sequence of RAC-beta serine/threonine-protein kinase (Homo sapiens) (P31751 whole entry): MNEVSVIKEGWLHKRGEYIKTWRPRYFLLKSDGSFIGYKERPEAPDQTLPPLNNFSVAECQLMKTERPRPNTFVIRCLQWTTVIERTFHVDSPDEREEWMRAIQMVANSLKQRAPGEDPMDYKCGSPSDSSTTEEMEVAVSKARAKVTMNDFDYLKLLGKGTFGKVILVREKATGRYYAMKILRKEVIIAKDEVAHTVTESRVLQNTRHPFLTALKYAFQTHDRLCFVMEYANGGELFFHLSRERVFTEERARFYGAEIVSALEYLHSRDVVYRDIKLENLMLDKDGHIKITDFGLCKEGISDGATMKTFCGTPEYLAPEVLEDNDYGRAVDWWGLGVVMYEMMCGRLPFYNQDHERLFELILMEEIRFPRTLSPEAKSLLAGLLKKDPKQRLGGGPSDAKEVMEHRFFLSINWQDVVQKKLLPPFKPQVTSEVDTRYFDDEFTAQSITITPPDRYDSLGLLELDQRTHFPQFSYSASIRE
Sequence of Serine/threonine-protein kinase MRCK alpha (Homo sapiens) (Q5VT25 whole entry): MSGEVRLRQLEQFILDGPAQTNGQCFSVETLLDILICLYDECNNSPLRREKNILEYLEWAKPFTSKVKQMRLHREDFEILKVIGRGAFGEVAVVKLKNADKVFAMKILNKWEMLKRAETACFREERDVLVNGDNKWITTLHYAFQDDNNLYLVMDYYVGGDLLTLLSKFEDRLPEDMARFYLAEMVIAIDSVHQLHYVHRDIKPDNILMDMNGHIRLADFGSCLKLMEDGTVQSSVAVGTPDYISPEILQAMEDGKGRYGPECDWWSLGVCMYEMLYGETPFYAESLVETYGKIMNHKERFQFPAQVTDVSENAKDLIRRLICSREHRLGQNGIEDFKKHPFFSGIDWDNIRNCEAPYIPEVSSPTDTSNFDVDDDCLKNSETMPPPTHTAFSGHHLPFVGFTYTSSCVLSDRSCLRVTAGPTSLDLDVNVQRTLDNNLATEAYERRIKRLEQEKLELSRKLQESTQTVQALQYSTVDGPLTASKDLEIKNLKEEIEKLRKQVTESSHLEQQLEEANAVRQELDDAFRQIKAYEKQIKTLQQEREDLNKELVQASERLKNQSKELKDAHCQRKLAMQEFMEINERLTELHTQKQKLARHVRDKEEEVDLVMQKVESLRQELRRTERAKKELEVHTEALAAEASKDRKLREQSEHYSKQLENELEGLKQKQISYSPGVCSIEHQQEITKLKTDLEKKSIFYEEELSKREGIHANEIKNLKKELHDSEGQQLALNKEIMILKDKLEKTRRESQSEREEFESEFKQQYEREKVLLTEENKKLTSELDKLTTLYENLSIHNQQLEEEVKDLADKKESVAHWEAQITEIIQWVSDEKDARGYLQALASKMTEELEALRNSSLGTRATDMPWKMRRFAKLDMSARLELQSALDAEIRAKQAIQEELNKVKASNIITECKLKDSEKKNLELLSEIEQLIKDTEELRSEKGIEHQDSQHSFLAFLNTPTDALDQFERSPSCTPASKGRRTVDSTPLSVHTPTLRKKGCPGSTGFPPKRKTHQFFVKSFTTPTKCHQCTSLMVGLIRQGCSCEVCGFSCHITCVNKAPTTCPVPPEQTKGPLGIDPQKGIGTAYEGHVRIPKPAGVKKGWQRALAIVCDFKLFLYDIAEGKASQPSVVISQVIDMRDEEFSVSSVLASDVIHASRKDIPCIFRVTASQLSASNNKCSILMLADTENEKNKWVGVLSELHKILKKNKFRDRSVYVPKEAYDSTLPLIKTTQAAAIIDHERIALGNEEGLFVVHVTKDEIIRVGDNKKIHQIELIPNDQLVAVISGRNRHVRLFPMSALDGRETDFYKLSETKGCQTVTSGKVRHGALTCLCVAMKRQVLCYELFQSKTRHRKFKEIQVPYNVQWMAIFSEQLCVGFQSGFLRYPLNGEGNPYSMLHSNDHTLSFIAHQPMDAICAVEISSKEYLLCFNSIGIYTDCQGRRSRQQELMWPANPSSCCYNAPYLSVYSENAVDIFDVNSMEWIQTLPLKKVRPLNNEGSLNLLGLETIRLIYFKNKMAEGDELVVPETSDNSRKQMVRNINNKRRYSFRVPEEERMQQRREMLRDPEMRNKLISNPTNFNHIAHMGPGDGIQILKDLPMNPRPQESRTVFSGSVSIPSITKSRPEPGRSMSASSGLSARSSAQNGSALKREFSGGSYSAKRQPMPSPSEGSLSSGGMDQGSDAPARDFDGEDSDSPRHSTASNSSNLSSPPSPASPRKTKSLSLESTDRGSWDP

As to `Fc1ccc(-c2ncn(C3CCNCC3)c2-c2ccnc(Oc3ccc4c(c3)OCO4)n2)cc1`, the inhibition came out at 2.04% in assay [1]; 1.04% in assay [2]; 0.93% in [3]; 2.21% in [4]; 0.23% in assay [5]; 3.88% in assay [6]. Further, the inhibition in assay [7] was 0.51%; in [8], 2.27%; in assay [9], 9.41%; in assay [10] it was 2.9%; in assay [11], -2.57%; in assay [12], 9.23%. Further, the inhibition in [13] is 0.96%; in [14] it was 2.94%; in assay [15], -2.64%; in assay [16] it was -3.44%; in [17], 3.63%; in [18], 4.53%. Besides, the inhibition was 2.58% in assay [19] and 5.14% in assay [20].

Turning to `CCS(=O)(=O)c1ccc(OC)c(Nc2ncc(-c3ccccc3Cl)o2)c1`, the inhibition in [1] was determined as 0.85%; in assay [2], 0.46%; in assay [3], 0.22%; in assay [4], 0.16%; in assay [5] it was 0.76%; in assay [6] it was 0.93%. In addition, the inhibition is 2.4% in assay [7]; -0.11% in [8]; -1.21% in assay [9]; -6.79% in [10]; -0.23% in [11]; 1.6% in assay [12]. Moreover, the inhibition in assay [13] is -0.41%; in assay [14], 0.3%; in assay [15], 0.87%; in assay [16] it was 3.53%; in assay [17], 0.38%; in assay [18], 1.77%. The results for the inhibition in [19] and in assay [20] were 0.04% and 2.73%, respectively.

Take `O=C1Nc2ccc(I)cc2C1=Cc1cc(Br)c(O)c(Br)c1`: the inhibition in assay [1] is 1.14%; in [2], 0.96%; in assay [3] it was 1.72%; in [4] it was 1.1%; in assay [5] it was 1.78%; in assay [6] it was 0.85%. The inhibition was 4.84% in assay [7]; 17.8% in assay [8]; 12.1% in assay [9]; 15.5% in assay [10]; 6.44% in assay [11]; 3.97% in assay [12]. For the same compound, the inhibition is -0.53% in [13]; 1.27% in assay [14]; 1.69% in assay [15]; 1.77% in assay [16]; 2.87% in assay [17]; 4.68% in assay [18]. Moreover, the inhibition in assay [19] stood at 2.06%; in assay [20], 4.52%.

Consider `CCc1nccc2c1nc(-c1nonc1N)n2CC`, for which the inhibition in assay [1] is -0.45%; in assay [2] it was 0.43%; in assay [3], 0.34%; in assay [4], 1.71%; in assay [5], 0.28%; in assay [6], 0.55%. In addition, the inhibition in assay [7] is -0.76%; in assay [8], -2.13%; in [9] it was -2.75%; in [10], 2.78%; in [11] it was 0.8%; in [12] it was 1.36%. For the same compound, the inhibition in assay [13] amounted to 0.74%; in [14] it was 3.39%; in assay [15] it was 6.51%; in [16], 37.7%; in [17], 2.18%; in assay [18] it was 19.5%. In addition, the results for the inhibition in [19] and in assay [20] were 10.5% and 49.6%, respectively.

With `COc1cc2ncn(-c3cc(OCc4ccccc4C(F)(F)F)c(C(C)=O)s3)c2cc1OC`, the inhibition in [1] amounted to 0.53%; in assay [2], 1.82%; in [3] it was 0.85%; in assay [4], 1.16%; in assay [5], 0.29%; in assay [6] it was 1.31%. Further, the inhibition is -0.96% in assay [7]; 0.01% in [8]; 4.7% in assay [9]; 1.62% in assay [10]; -2.12% in [11]; 1.84% in assay [12]. Besides, the inhibition in assay [13] is 0.33%; in assay [14], 0.86%; in assay [15] it was 1.02%; in assay [16], -0.03%; in [17], 1.45%; in assay [18], 3.01%. Moreover, the results for the inhibition in assay [19] and in assay [20] were 0.79% and 0.12%, respectively.

Consider `NC(=O)c1ccc(Oc2nccc(-c3c(-c4ccc(F)cc4)ncn3C3CCNCC3)n2)cc1`, for which the inhibition in assay [1] amounted to 1.54%; in assay [2], 3.25%; in assay [3] it was 2.45%; in assay [4], 1.86%; in [5], 3.04%; in assay [6], 7.31%. Besides, the inhibition was 4.21% in [7]; 7.44% in [8]; -1.91% in assay [9]; 2.41% in assay [10]; 5.74% in assay [11]; 5.95% in [12]. Further, the inhibition in assay [13] was 1.2%; in assay [14], 2.3%; in [15] it was -2.57%; in [16], -1.95%; in assay [17] it was 3.42%; in assay [18] it was 5.79%. For the same compound, the inhibition in assay [19] amounted to 3.21%; in assay [20], 5.34%.

The record behind these values is ChEMBL document CHEMBL1961873, “Compounds: GSK PKIS; Assays: Nanosyn kinase panel” (2012).
